Screens: PubChem, Buhrlage Lab, Dana-Farber Cancer Institute and Novartis Institutes for BioMedical Research (Cambridge, Mass)
Compounds with a hit are over-represented: about 14% of the library has one in this group of screens.
USP17 inh – inhibitors of human USP17 deubiquitinase | A8MUK1 | purified USP17, Ub-rhodamine cleavage fluorescence, 3 h | inhibition, % at 50 µM | 47,000 compounds, 6.5% hits
USP30 inh – inhibitors of human USP30 deubiquitinase | purified USP30, Ub-rhodamine cleavage fluorescence | inhibition, % at 25 µM | 47,000 compounds, 5.3% hits | AID 1645860
Target sequence (Q70CQ3 whole entry, looked up): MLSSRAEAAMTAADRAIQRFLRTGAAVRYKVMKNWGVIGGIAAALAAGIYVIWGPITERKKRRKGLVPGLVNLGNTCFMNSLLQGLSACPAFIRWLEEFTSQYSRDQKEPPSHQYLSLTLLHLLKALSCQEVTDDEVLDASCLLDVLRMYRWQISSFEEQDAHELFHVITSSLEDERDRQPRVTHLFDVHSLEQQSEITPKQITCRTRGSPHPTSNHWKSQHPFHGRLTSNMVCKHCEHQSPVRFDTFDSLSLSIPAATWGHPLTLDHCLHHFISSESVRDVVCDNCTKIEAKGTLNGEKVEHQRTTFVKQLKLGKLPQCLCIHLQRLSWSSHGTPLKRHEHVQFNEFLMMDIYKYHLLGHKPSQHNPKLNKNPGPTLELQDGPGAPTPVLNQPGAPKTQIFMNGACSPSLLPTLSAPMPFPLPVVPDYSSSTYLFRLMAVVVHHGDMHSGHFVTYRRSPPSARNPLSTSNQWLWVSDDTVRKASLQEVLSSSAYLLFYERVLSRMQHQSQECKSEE
USP8 inh – human USP8 deubiquitinase inhibition; P40818; purified USP8, Ub-rhodamine cleavage fluorescence, 30 min; inhibition, % at 20 µM; 47,000 compounds, 4.2% hits
USP28 inh – human USP28 deubiquitinase inhibition; purified USP28, Ub-rhodamine cleavage fluorescence, 30 min; inhibition, % at 25 µM; 47,000 compounds, 3% hits; AID 1645857
USP10 block – inhibitors of human USP10 deubiquitinase | purified USP10, Ub-rhodamine fluorescence, 60 min | 47,000 compounds, 1.1% hits | inhibition, % at 20 µM | Q14694
Starred values were filed as active, the others as inactive; nt = not tested or not shown. Cut-off read from the data, not from the text of the source: active = inhibition above about 30%; inactive = the rest.

SMILES	USP17 inh	USP30 inh	USP8 inh	USP28 inh	USP10 block
CC(=O)c1sc(NC(=O)COc2ccc(N(C)S(=O)(=O)c3ccc(C)cc3)cc2)nc1C	18.9	-41.8	-6.8	-39.1	18.4
COc1ccc(C(=O)COC(=O)/C=C/c2ccc(S(=O)(=O)Nc3cccc(S(N)(=O)=O)c3)cc2)cc1	10.2	21.7	-6.2	43.4*	22.6
N#Cc1c(/C=C/Nc2ccccc2)nc2c(c1-c1ccccc1F)C(=O)c1ccccc1-2	-11.4	-251.9	7.8	-53.8	-9.1
CN1CCC(N(C)S(=O)(=O)c2ccc(NC(=O)c3cccc(OCc4ccccc4)c3)cc2)CC1	-4.1	0.1	-7.5	51.7*	-0.3
O=C(/C=C\c1ccc2c(c1)OCO2)NCc1ccc2[nH]c3c(c2c1)CCCC3	29.8	-34.0	2.4	27.9	-2.3
Cc1nc2ccccn2c1CC(=O)Nc1cccc(C2CCc3nncn3C2)c1 (configuration not stated)	0.0	12.3	35.9*	11.3	0.1
Cc1ccc(NC(=O)NCCc2cn(C)c3ncccc23)cc1	19.5	25.2	19.0	17.3	0.0
CCn1c(=O)c2ccccc2n(Cc2nc(-c3ccccc3OC)no2)c1=O	56.3*	5.7	15.3	1.4	-1.0
O=C(CSc1n[nH]c(-c2ccncc2)n1)Nc1ccc(F)cc1	-1.4	-0.1	-0.9	-5.8	1.5
Cc1noc(/C=C/Nc2ccc(OC(F)(F)F)cc2)c1[N+](=O)[O-]	-5.8	-24.7	40.7*	-19.5	9.7
CCN(CC)S(=O)(=O)c1cccc(C(=O)OC(C(=O)Nc2cc(C)cc(C)c2)c2ccccc2)c1 (configuration not stated)	0.0	-1.1	11.4	6.8	2.4
Nc1ccc([N+](=O)[O-])cc1NC(=O)CSc1ccc2ccccc2c1	-14.6	-22.7	41.3*	1.9	8.2
COC(=O)CCC(=O)N1CCC2(CC1)CC[C@@]1(C(=O)N(C)C)CN(S(C)(=O)=O)C[C@@H]21	-10.5	20.2	-146.3	0.2	0.6
Nc1nccc(-c2ccc3c(c2)CCC3)n1	-5.0	-16.3	-3.2	-8.1	-0.7
O=c1[nH]c2ccc(S(=O)(=O)N3CCN(Cc4ccccc4)CC3)cc2[nH]1	-11.7	-16.7	6.9	16.6	-2.2
COc1ccc(C(=O)N2CCC(c3nc4c(nnn4Cc4cc(C)ccc4C)c(=O)[nH]3)CC2)cc1	36.3*	30.0*	6.5	25.9	15.0
Cc1cc(C(=O)COc2ncnc3sccc23)c(C)n1-c1ccc2c(c1)OCO2	57.3*	nt	7.5	nt	3.8
CCC1Oc2ccc(C(=O)c3ccco3)cc2N(CC(=O)NC(C)C)C1=O (configuration not stated)	1.2	-91.5	7.8	0.2	1.6
CC(C)OC(=O)c1cc2c(ccn2C)n1CC(=O)N1CCCC1	-54.7	-280.2	-12.8	-72.3	-6.0
Cc1ccc(CNC(=O)Cn2c(C)cc(-c3nnc(C)o3)c2C)cc1	30.3*	7.3	-2.3	5.1	-4.3
CCOC(=O)c1cc2c(ccn2C)n1CC(=O)NC(c1ccccc1)c1ccccc1	23.4	-153.0	65.1*	-31.7	-5.5
CC1=C(c2ccc(C)c(C)c2)S(=O)(=O)NC1=NCC(=O)Nc1ccc(F)cc1F	48.4*	3.1	9.3	6.4	5.6
CCn1cc(-c2cc(C(=O)Nc3cnn(Cc4cccc(F)c4)c3)c3ccccc3n2)cn1	62.9*	1.3	-0.7	-12.6	1.6
COc1ccc(C(=O)Nc2cc(OC)c(NC(=O)CN3CCOCC3)cc2OC)cc1	-4.8	-121.5	58.2*	-31.7	-4.9
COc1ccc(Br)cc1CNC(=O)CCC(=O)N1CCCn2nc(C)cc21	-21.0	-28.0	-40.8	-32.2	-5.1
SMILES	USP17 inh	USP30 inh	USP8 inh	USP28 inh	USP10 block
COc1ccc(-c2cnnn2-c2ccc(NC(=O)c3c(F)cccc3F)cc2)cc1OC	nt	82.8*	6.1	4.5	-0.5
CC(C)c1ccc(NC(=O)C2C3C=CC4(O3)C2C(=O)N(CCc2ccc(Cl)cc2)C4C(=O)NC2CCCCC2)cc1 (configuration not stated)	13.6	4.5	54.2*	6.2	9.2
Cc1ccc(C(C(=O)NC2CCCCC2)N(Cc2ccc3c(c2)OCO3)C(=O)CCCC(=O)Nc2ccccn2)cc1 (configuration not stated)	9.2	18.2	8.6	15.3	3.5
O=C(Cc1ccc(-n2c(=O)c3ccccc3n(CC(=O)Nc3ccc(Cl)cc3Cl)c2=O)cc1)NCc1ccco1	21.0	16.4	55.7*	10.4	45.8*
CC(C)OC(=O)CN1C(=O)C(C)(C)Oc2ccc(C(=O)c3ccco3)cc21	-7.3	-33.8	-6.6	0.5	-10.7
COc1ccc(-n2nnc(C(=O)NCc3ccc(F)cc3F)n2)cc1	-3.1	-2.4	-0.2	16.3	6.4
CC(C)c1ccc(C(C(=O)NC2CCCCC2)N(C(=O)c2cnccn2)c2ccc3c(c2)OCO3)cc1 (configuration not stated)	8.9	11.7	0.3	4.9	-2.5
